Laboratory results from PubChem BioAssay (Tox21).
Records with an inconclusive call do not appear. Calls of active or inactive are those of the source. Unless noted, calls come from the whole dose curve; as a rule, active = well fitted curve in the direction sought with a large enough effect in the repeat runs; inconclusive = weak or mixed curves; inactive = no such curve, though single readings can be large; an effect the other way counts as inactive or inconclusive.

Experiments:
[1] = A CellTox Green Cytotoxicity Assay to monitor cytotoxicity in HEK293 cells - 32 hour (AID 1224881); note: nearly all actives have a fitted effect of over 40% in size; note: potency is the fitted concentration of half-maximal effect
How it was run: (§1)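 Seeding of HEK293 cells together with cytotoxicity dye preceded a 5 h incubation at 37 C/5% CO2. Test compounds in DMSO were then added and fluorescence monitored across 40 h.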

[2] = A CellTox Green Cytotoxicity Assay to monitor cytotoxicity in HepG2 cells - 0 hour (AID 1224882); note: nearly all actives have a fitted effect of over 35% in size; note: potency is the fitted concentration of half-maximal effect
How it was run: (§2)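 Nonlytic assay: viable cells exclude the dye, so fluorescence scales with cell death. HepG2 at 600 cells/well, compounds added after 5 h, signal read across 40 h.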

[3] = A CellTox Green Cytotoxicity Assay to monitor cytotoxicity in HepG2 cells - 32 hour (AID 1224883); note: nearly all actives have a fitted effect of over 50% in size; note: potency is the fitted concentration of half-maximal effect
How it was run: as §2

[4] = A CellTox Green Cytotoxicity Assay to monitor cytotoxicity in HEK293 cells - 8 hour (AID 1224884); note: nearly all actives have a fitted effect of over 35% in size; note: potency is the fitted concentration of half-maximal effect
How it was run: as §1

[5] = qHTS RealTime-Glo MT Cell Viability Assay in HepG2 cells - 16 hour (AID 1224885); note: nearly all actives have a fitted effect of over 50% in size; note: potency is the fitted concentration of half-maximal effect
How it was run: (§3)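 qHTS, HepG2, 600 cells/well, RealTime-Glo (NanoLuc + prosubstrate) added with cells; 5 h preincubation; DMSO compound addition; 37 C; luminescence at 0/8/16/24/32/40 h.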

[6] = qHTS RealTime-Glo MT Cell Viability Assay in HEK293 cells - 24 hour (AID 1224886); note: nearly all actives have a fitted effect of over 50% in size; note: potency is the fitted concentration of half-maximal effect
How it was run: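 Assay medium contained NanoLuc luciferase plus cell-permeant prosubstrate, added with HEK293 cells at 600 cells/well. After 5 h at 37 C/5% CO2 compounds were added; plates stayed at 37 C for 40 h with serial luminescence reads.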

[7] = qHTS RealTime-Glo MT Cell Viability Assay in HEK293 cells - 8 hour (AID 1224887); note: nearly all actives have a fitted effect of over 50% in size; note: potency is the fitted concentration of half-maximal effect
How it was run: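 Tox21 screen in HEK293 using RealTime-Glo MT chemistry, with cells and reagent co-dispensed. Luminescence proportional to viable cell number was captured at intervals during 40 h compound exposure at 37 C.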

[8] = A CellTox Green Cytotoxicity Assay to monitor cytotoxicity in HepG2 cells - 8 hour (AID 1224890); note: nearly all actives have a fitted effect of over 45% in size; note: potency is the fitted concentration of half-maximal effect
How it was run: as §2

[9] = qHTS assay to identify small molecule antagonists of the estrogen receptor alpha (ER-alpha) signaling pathway using the BG1 cell line in the presence of 0.1 nM 17-beta-estradiol - cell viability counter screen (AID 1259241); note: nearly all actives have a fitted effect of over 40% in size; note: potency is the fitted concentration of half-maximal effect
How it was run: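 VM7Luc4E2, 4,000 cells/well, phenol red-free medium + 10% charcoal-stripped FBS; 24 hr plating; cpd + 0.1 nM E2 final, 22 hr 37C/5% CO2; CellTiter-Fluor 30 min, fluorescence.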

[10] = qHTS assay to identify small molecule antagonists of the androgen receptor (AR) signaling pathway using the MDA cell line in the presence of 0.5 nM R1881 - cell viability counter screen (AID 1259242); note: nearly all actives have a fitted effect of over 45% in size; note: potency is the fitted concentration of half-maximal effect
How it was run: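 R1881 at 0.5 nM final stimulated MDA-kb2 cells during 16 hr compound treatment at 37C. Cytotoxicity read: CellTiter-Fluor fluorescence after 30 min.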

[11] = qHTS assay to identify small molecule phospholipidosis (PLD) inducers (AID 1259344; active = well fitted curve in the direction sought with a large enough effect; an effect the other way counts as inactive or inconclusive)
How it was run: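 Fluorescent phospholipid staining (LipidTOX Red) measured by automated microscopy in fixed HepG2 cells after 24 h treatment; nuclei counterstained with Hoechst 33342; amiodarone as reference inducer.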

[12] = qHTS assay to identify small molecule HDAC inhibitors (AID 1259364);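 note: wild-type HCT-116 cells with endogenous class I/II HDAC activity; top concentration of the series differs between compounds; nearly all actives have a fitted effect of over 45% in size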
How it was run: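 Relative class I and II HDAC activity is taken from the luminogenic signal in HCT-116 cells, with compound exposure 2 hr and reagent development 30 min at room temperature.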

[13] = qHTS assay to identify small molecule HDAC inhibitors - cell viability counter screen (AID 1259365); note: nearly all actives have a fitted effect of over 50% in size; note: potency is the fitted concentration of half-maximal effect
How it was run: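 Luminescence from CellTiter-Glo, developed 30min at room temperature, reports viability of wild-type HCT-116 cells treated 2hr with compounds at 37 C and 5% CO2 after overnight plating.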

[14] = qHTS assay to identify small molecule antagonists of the sonic hedgehog signaling (Shh) pathway - cell viability counter screen (AID 1259367); note: nearly all actives have a fitted effect of over 55% in size; note: potency is the fitted concentration of half-maximal effect
How it was run: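 Using CellTiter-Fluor, viability of Gli1-Luc reporter 3T3 cells is read by fluorescence in the wells used for the Shh luciferase assay. Treatment lasts 23 hr with conditioned medium, then reagent 1 hr at 37C.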

[15] = qHTS assay to identify small molecule agonists of the sonic hedgehog signaling (Shh) pathway (AID 1259368; calls by dose curve;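 note: NIH/3T3-derived 3T3Gli1-Luc cells carrying a stable Gli1-driven firefly luciferase reporter; series mostly up to about 92 µM; nearly all actives have a fitted effect of over 15% in size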)
How it was run: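 Mouse fibroblast (NIH/3T3) reporter cells with stably integrated Gli1-Luc were treated 24 hr with compound; firefly luciferase luminescence served as the read-out.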

[16] = A CellTox Green Cytotoxicity Assay to monitor cytotoxicity in HEK293 cells - 16 hour (AID 1224888); note: nearly all actives have a fitted effect of over 35% in size
How it was run: as §1

[17] = qHTS assay to identify small molecule agonists of the sonic hedgehog signaling (Shh) pathway - cell viability counter screen (AID 1259366); note: nearly all actives have a fitted effect of over 50% in size; note: potency is the fitted concentration of half-maximal effect
How it was run: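 Cytotoxicity counter screen run in the same wells as the Shh reporter assay. NIH/3T3 cells carrying a Gli1 response element–driven luciferase were treated with DMSO-dissolved compounds for 24hr, and live-cell protease activity was measured with CellTiter-Fluor.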

[18] = target: Androgen receptor (Homo sapiens) (UniProt P10275); assay: qHTS assay to identify small molecule antagonists of the androgen receptor (AR) signaling pathway using the MDA cell line in the presence of 0.5 nM R1881 (AID 1259243)
How it was run: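 We exposed MDA-kb2 cells to compounds under 0.5 nM R1881 stimulation for 16 hr at 37C and quantified MMTV-driven luciferase by luminescence.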

[19] = target: Estrogen receptor (Homo sapiens) (UniProt P03372); assay: qHTS assay to identify small molecule antagonists of the estrogen receptor alpha (ER-alpha) signaling pathway using the BG1 cell line in the presence of 0.1 nM 17-beta-estradiol (AID 1259244); note: nearly all actives have a fitted effect of over 50% in size; note: potency is the fitted concentration of half-maximal effect
How it was run: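 VM7Luc4E2; 4xERE-luciferase; 0.1 nM E2 final; 22 h co-incubation, 37C; ONE-Glo luminescence after 30 min at room temperature.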

[20] = qHTS RealTime-Glo MT Cell Viability Assay in HepG2 cells - 0 hour (AID 1224889); note: nearly all actives have a fitted effect of over 50% in size
How it was run: as §3

Measured: Potency

Estrogen receptor (Homo sapiens), sequence (P03372 whole entry, looked up): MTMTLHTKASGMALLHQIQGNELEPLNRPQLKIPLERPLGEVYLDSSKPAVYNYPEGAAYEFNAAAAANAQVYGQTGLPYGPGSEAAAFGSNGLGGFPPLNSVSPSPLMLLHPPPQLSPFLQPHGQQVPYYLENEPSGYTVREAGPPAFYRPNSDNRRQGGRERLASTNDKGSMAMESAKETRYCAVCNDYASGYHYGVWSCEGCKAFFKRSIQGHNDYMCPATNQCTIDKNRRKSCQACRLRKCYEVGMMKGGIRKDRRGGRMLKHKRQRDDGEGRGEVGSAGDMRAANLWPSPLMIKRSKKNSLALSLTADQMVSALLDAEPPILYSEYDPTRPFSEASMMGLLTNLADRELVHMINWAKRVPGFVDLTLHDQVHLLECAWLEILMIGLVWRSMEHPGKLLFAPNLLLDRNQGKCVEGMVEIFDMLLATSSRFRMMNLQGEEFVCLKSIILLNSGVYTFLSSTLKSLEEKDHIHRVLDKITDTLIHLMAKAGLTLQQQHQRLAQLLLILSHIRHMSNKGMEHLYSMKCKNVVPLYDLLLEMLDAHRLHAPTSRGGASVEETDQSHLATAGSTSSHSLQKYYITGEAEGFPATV
Androgen receptor (Homo sapiens), sequence (P10275 whole entry, looked up): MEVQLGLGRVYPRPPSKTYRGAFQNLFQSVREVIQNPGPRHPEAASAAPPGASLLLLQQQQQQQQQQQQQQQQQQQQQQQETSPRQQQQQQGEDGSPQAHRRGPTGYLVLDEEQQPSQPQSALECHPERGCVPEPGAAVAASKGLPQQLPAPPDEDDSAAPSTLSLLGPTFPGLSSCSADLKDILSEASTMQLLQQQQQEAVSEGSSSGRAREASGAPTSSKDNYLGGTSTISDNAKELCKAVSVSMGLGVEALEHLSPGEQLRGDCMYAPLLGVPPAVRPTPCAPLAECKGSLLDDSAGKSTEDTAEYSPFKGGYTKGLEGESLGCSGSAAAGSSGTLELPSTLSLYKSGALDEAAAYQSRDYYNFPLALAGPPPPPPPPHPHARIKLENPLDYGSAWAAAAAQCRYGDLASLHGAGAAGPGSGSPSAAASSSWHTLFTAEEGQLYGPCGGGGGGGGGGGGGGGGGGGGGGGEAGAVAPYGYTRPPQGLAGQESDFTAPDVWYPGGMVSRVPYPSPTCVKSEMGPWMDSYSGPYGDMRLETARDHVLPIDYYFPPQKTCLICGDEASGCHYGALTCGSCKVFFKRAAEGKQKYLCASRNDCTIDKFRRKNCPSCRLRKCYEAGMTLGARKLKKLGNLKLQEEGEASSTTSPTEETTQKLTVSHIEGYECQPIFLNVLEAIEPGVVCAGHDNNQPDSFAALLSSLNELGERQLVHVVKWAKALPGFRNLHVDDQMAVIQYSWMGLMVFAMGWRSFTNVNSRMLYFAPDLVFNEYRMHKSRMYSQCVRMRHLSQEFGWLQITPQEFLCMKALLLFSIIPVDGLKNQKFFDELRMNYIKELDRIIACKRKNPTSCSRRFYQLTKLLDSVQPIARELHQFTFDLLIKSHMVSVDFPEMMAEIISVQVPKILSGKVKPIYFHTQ

C[N+]1(C)[C@@H]2CC[C@H]1CC(OC(=O)C(CO)c1ccccc1)C2 (stereo partly drawn)
inactive: [1] | [2] | [3] | [4] | [5] | [6] | [7] | [8] | [9] | [10] | [11] | [12] | [13] | [14] | [15]

CN
inactive: [1] | [2] | [3] | [4] | [5] | [6] | [7] | [16] | [8] | [9] | [10] | [12] | [13] | [17] | [14] | [15]

CC(=O)[O][Pb]([c]1ccccc1)([c]1ccccc1)[c]1ccccc1
active: [1] 3.09 µM | [3] 0.871 µM | [4] 11 µM | [5] 1.55 µM | [6] 0.436 µM | [7] 3.47 µM | [8] 3.89 µM | [9] 21.7 µM | [10] 6.11 µM | [18] 0.969 µM | [13] 61.1 µM | [17] 0.486 µM | [14] 0.77 µM
inactive: [2] | [19] | [15]

CC(=O)[O-].CC(=O)[O-].O.O.[Zn+2]
inactive: [1] | [2] | [3] | [4] | [5] | [6] | [7] | [20] | [8] | [9] | [10] | [12] | [13] | [17] | [14] | [15]

CCOP(=S)(OCC)Oc1cc(C)nc(N(CC)CC)n1
inactive: [1] | [2] | [3] | [4] | [5] | [6] | [16] | [20] | [8] | [9] | [10] | [12] | [13] | [14]
active: [18] 34.4 µM

Cc1ccn2nc(S(=O)(=O)Nc3c(F)cccc3F)nc2n1
inactive: [1] | [2] | [3] | [4] | [5] | [6] | [7] | [20] | [8] | [9] | [10] | [12] | [13] | [17] | [14] | [15]

CNC(=O)CSP(=O)(OC)OC
inactive: [1] | [2] | [3] | [4] | [5] | [6] | [16] | [20] | [8] | [9] | [10] | [19] | [12] | [13] | [17] | [14] | [15]

CNC(=O)/C=C(\C)OP(=O)(OC)OC
inactive: [1] | [2] | [3] | [4] | [5] | [6] | [7] | [16] | [8] | [10] | [19] | [12] | [13] | [17] | [14] | [15]

CCCCON=O
inactive: [1] | [2] | [3] | [4] | [5] | [6] | [7] | [20] | [8] | [9] | [10] | [12] | [13] | [14] | [15]

CC(C)N(C(=O)SC/C(Cl)=C/Cl)C(C)C
active: [1] 39.2 µM
inactive: [2] | [3] | [4] | [5] | [6] | [16] | [20] | [8] | [9] | [10] | [19] | [12] | [13] | [17] | [14] | [15]

CCCN
inactive: [1] | [2] | [3] | [4] | [5] | [6] | [7] | [8] | [10] | [12] | [13] | [14] | [15]

CCC1(CC)C(=O)N=C(O)NC1=O
inactive: [1] | [2] | [3] | [4] | [5] | [6] | [7] | [8] | [9] | [10] | [19] | [12] | [13] | [17] | [14] | [15]

CCC[CH2][Sn]([CH2]CCC)([CH2]CCC)[CH2]CCC
active: [1] 13.8 µM | [2] 38.9 µM | [3] 15.5 µM | [4] 49 µM | [5] 6.92 µM | [6] 9.77 µM | [7] 11 µM | [8] 21.9 µM | [9] 19.3 µM | [14] 21.7 µM
inactive: [20] | [12] | [15]

CCN(CC)CCc1c[nH]c2ccccc12
inactive: [1] | [2] | [3] | [4] | [5] | [6] | [7] | [20] | [8] | [9] | [10] | [19] | [11] | [12] | [13] | [17] | [14]

CC(C)C(Nc1ccc(C(F)(F)F)cc1Cl)C(=O)OC(C#N)c1cccc(Oc2ccccc2)c1 (stereo not drawn)
inactive: [1] | [2] | [3] | [4] | [5] | [6] | [16] | [20] | [8] | [9] | [10] | [19] | [12] | [13] | [17] | [14]

COC(=O)c1ccccc1S(=O)(=O)NC(=O)Nc1nc(C)nc(OC)n1
inactive: [1] | [2] | [3] | [4] | [5] | [6] | [7] | [16] | [8] | [9] | [10] | [12] | [13] | [14] | [15]

Clc1cc(Cl)c(-c2cc(Cl)c(Cl)cc2Cl)cc1Cl
inactive: [1] | [2] | [3] | [4] | [5] | [6] | [7] | [16] | [8] | [9] | [10] | [12] | [13] | [17] | [14] | [15]

CN/C(=N\[N+](=O)[O-])NCc1cnc(Cl)s1
inactive: [1] | [2] | [3] | [4] | [5] | [6] | [7] | [20] | [8] | [10] | [19] | [12] | [13] | [17] | [14]

COc1cnc(OC)n2nc(NS(=O)(=O)c3c(OCC(F)F)cccc3C(F)(F)F)nc12
inactive: [1] | [2] | [3] | [4] | [5] | [6] | [16] | [20] | [8] | [9] | [10] | [19] | [12] | [13] | [17] | [14]

Cc1ccc2cc3c(ccc4ccccc43)c3c2c1CC3
active: [3] 6.93 µM | [19] 0.546 µM
inactive: [1] | [2] | [4] | [5] | [6] | [7] | [20] | [8] | [9] | [10] | [12] | [13] | [17] | [14] | [15]
